# Test results: PubChem BioAssay (NCI)
# This is part of a sample that, as a whole, favours compounds with a hit. Of some 83,000 tested, about 20% had one in any assay.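 Interpretation: 100, growth as untreated; towards 0, rising growth inhibition; 0, no net growth; 0 to -100, cell death. Compounds scoring below 10 were considered active.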 Calls of active or inactive are those of the source.
# System: HL-60(TB) leukemia
# Test: NCI-60 one-dose screen, 48 h (100 = growth as untreated, 0 = no growth, -100 = all killed)
# Settings: 10 µM unless noted
# Protocol: Growth inhibition of the HL-60(TB) human tumor cell line is measured as a screen for anti-cancer activity. Cells are grown in 96 well plates and exposed to the test compound for 48 hours. Compounds are tested at a single concentration, which is 10^-5 M for most compounds. The reported endpoint is percent growth (GI% or GIPRCNT), where numbers from 0 - 100% represent growth inhibition, and numbers from -100% - 0 represent cell death. For example, a value of 40 represents 60% growth inhibition. A value of 0 means no net growth occurred over the course of the experiment. A value of -40 indicates 40% of cells at the beginning of the experiment died by the end of the experiment. A value of -100 means all cells are dead at the end of the experiment.
# NCI-60 Human Tumor Cell Lines Screen was performed using the standard one-dose NCI protocol, which is described in more detail at https://dtp.cancer.gov/discovery_development/nci-60/default.htm.
# Compounds with GIPRCNT values below 10 were considered active. Activity score was based on GIPRCNT using the following formula: […]
# Score is 0 for GIPRCNT values of 100 or above, 50 for GIPRCNT values of 0, and 100 for GIPRCNT values of -100.
row,Structure (SMILES),growth
1,COC(=O)c1cccc(NC2=C(Cl)C(=O)C(C)=C(C)C2=O)c1,60.4% (inactive)
2,C#CCN(C)CCCOc1ccc(NC(=O)CCCCCCC(=O)NO)cc1Cl,12.1% (inactive)
3,O=C(N/N=C/c1cc2ccccc2nc1Cl)c1cc(-c2nc3ccccc3[nH]2)nc2ccccc12,92% (inactive)
4,CC(=O)c1ccc(Nc2nc(SCC(C)C)nc(-c3ccccc3)c2C#N)cc1,101% (inactive)
5,O=C(Nc1nc2ccc(O)cc2s1)c1cccc(C(F)(F)F)c1,18.3% (inactive)
6,O=C(/C=C/c1cccc(F)c1)c1cccc(OCCCOc2cccc(C(=O)/C=C/c3cccc(F)c3)c2)c1,68.3% (inactive)
7,CCCCc1nc2c(N)nc3ccccc3c2n1Cc1cccc(CN)c1,11.9% (inactive)
8,C#Cc1nc(C2=C(C)/C(=N/OCc3ccccc3)CC2)cs1,-54.1% (active)
9,CN1CCN(Cc2ccc(NC(=O)c3cncc(C#Cc4cnc5ccc(NCCO)nn45)c3)cc2C(F)(F)F)CC1,-12.1% (active)
10,Cc1nc(N)sc1-c1csc(Nc2ccc(C(F)(F)F)cc2)n1,27.9% (inactive)
11,CN(C)c1ccc(-c2c(NC(C)(C)C)nc3c(OCCc4ccccc4)cccn23)cc1,-32.7% (active)
12,O=C(Nc1ccc(N=Cc2c(O)[nH]c3ccccc23)cc1)Nc1nccs1,42% (inactive)
13,O=C1Nc2ccccc2/C1=C/c1ccc(COCC2CO2)n1-c1ccc(O)cc1 (stereo not given),103% (inactive)
14,NS(=O)(=O)c1cccc(Nc2nc(SCC(=O)c3ccc(Cl)cc3)nc3ccccc23)c1,90.9% (inactive)
15,CCOC(=O)c1cnc2c(-c3ccc(Cl)c(Cl)c3)cnn2c1,59.5% (inactive)
16,C=CCn1c(SCC(=O)Nc2ccc(OC)cc2)nnc1-c1ccc(Cl)cc1,78% (inactive)
17,O=C(CCCCCCN1CC(=O)N2[C@@H](c3ccccc3)c3[nH]c4ccccc4c3C[C@H]2C1=O)NO,28.5% (inactive)
18,COc1cc(-c2nc(SCc3ccc(C)cc3)[nH]c(=O)c2C#N)ccc1OCc1ccccc1,137% (inactive)
19,Cc1ccc(C)c(NC2=C(Cl)C(=O)c3nc(C)ccc3C2=O)c1,-25.8% (active)
20,CC(C)(C)c1ccc(C(=O)Nc2nc3ccc(O)cc3s2)cc1,24.8% (inactive)

row,Structure (SMILES),growth
1,c1ccc(CNc2ncnc3ccc(-c4cnc5[nH]ncc5c4)cc23)cc1,63.8% (inactive)
2,COc1ccc(-n2c(SCC(=O)Nc3ccc(-c4nc5ccccc5[nH]4)cc3)nc3ccccc3c2=O)cc1,45.6% (inactive)
3,COc1cc(-c2nc3ccc(-c4nnc(SCC(=O)Nc5ccc(C(C)=O)cc5)o4)cc3[nH]2)cc(OC)c1OC,104% (inactive)
4,O=C(NNc1nc2cc(F)cc(F)c2n2cccc12)c1ccncn1,-7.85% (active)
5,Fc1cccc(Cl)c1/C=N/Nc1nc(N/N=C/c2c(F)cccc2Cl)nc(N2CCCCC2)n1,1.27% (active)
6,N#Cc1cnc2ccc(-c3cnc(N)nc3)cc2c1N1CCc2cc(F)c(Cl)cc21,-11.7% (active)
7,Cc1ccc(-c2cc3nc(C(Cl)Cl)nc(C)n3n2)cc1,107% (inactive)
8,CC(=O)c1ccc(Nc2nc(SCC(C)C)nc(-c3ccc(F)cc3)c2C#N)cc1,103% (inactive)
9,O=C1Nc2ccc(Cl)cc2/C1=C/c1ccc(OCC(=O)c2ccc(Br)cc2)cc1,110% (inactive)
10,CC(C)(C)OC(=O)NCc1ccc(CNc2c([N+](=O)[O-])cnc3ccccc23)cc1,49.1% (inactive)
11,CC(C)(C)c1ccc(C(=O)Nc2sc3c(c2C(N)=O)CC/C(=N\O)C3)cc1,4.37% (active)
12,COc1ccc(Cn2cc3c(c2-c2cc(OC)c(OC)c(OC)c2)CCCc2cnoc2-3)cc1N,-9.82% (active)
13,C/C(=N\NC(=O)Nc1ccccc1)c1nnn(-c2ccc([N+](=O)[O-])cc2)c1C,98.9% (inactive)
14,Cc1ccc(CNc2nc3ccc(OC/C(=C/F)CN)cc3o2)cn1,141% (inactive)
15,COc1ccccc1C(=O)Nc1cccc2c1C(=O)C(=O)C=C2,9.19% (active)
16,CCCC(=O)NC(c1cccnc1)c1ccc2c(C)ccnc2c1O (stereo not given),6.67% (active)
17,CCOc1ccc2nc(NC(=O)Nc3ccccc3C)sc2c1,15.3% (inactive)
18,C/C(CC1(O)C(=O)Nc2ccccc21)=N\O (stereo not given),97% (inactive)
19,Oc1ccc(CSc2nnc(-c3cnccn3)o2)c2cccnc12,-11.5% (active)
20,O=C(/C=C/c1cccc(F)c1)c1cccc(OCCCCOc2cccc(C(=O)/C=C/c3cccc(F)c3)c2)c1,101% (inactive)
